Screening results as filed in PubChem.
LASV entry inh: qHTS for Inhibitors of binding or entry into cells for Lassa Virus; AID 540256, 2011; 1.2% of 300,000 active; Potency, µM (series often up to 37.9 µM), for the others: at the top dose activity change, negative = inhibition, actives largely listed as inhibitors; Lassa virus pseudotype entry inhibition, cell reporter; calls by dose curve; tested in HEK293 cells; further: potency means the concentration at half of the fitted maximal effect; nearly all actives have a fitted effect of over 50% in size
MARV entry inh: qHTS for inhibitors of binding or entry into cells for Marburg Virus | Marburg virus pseudotyped entry inhibition, cell reporter | Potency, µM (series often up to 37.8 µM), without a hit: top-dose activity change, negative = inhibition, most hits filed as inhibitors | 1.8% of 300,000 active | AID 540276, 2011; calls by dose curve; tested in HEK293 cells; further: potency means the concentration at half of the fitted maximal effect
FMDV antiviral: High Throughput Screening for Foot and Mouth Disease Virus Antivirals. Potency, µM (doses to about 57.9 µM), without a hit: top-dose activity change, negative = inhibition, usual class: inhibitors. FMDV antiviral cell-based qHTS. 1.2% of 410,000 active; calls by dose curve; tested in HEK293T cells; further: read-out not given here; potency means the concentration at half of the fitted maximal effect; nearly all actives have a fitted effect of over 45% in size
HCMV antiviral: qHTS Assay for inhibitors of the human cytomegalovirus (HCMV) | HFF cells, HCMV-luciferase reporter, 72 h; active compounds read low | activity change, negative = inhibition, % at 57.5 µM | 4.5% of 410,000 active | AID 1259415, 2018; in the data active means activity change below about -60%; inconclusive means no clear call, values can overlap the other calls; inactive means above about -39%
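Two compound doses tested in HFFs infected with HCMV-luciferase, MOI 1 PFU/cell, 72 h at 37C. Lysate luminescence read with OneGlo; data normalized against buffer-only and 10uM Salinomycin inhibitor controls.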
* marks the source's active call; other numbers are inactive results; ? = inconclusive; . = no result given; [ ] = remark or other dose. This is a sample that favours compounds with a hit; in the whole collection about 6.2% have one here. On the % scale 0 is the no-effect control and ±100 the full control effect.

SMILES | LASV entry inh | MARV entry inh | FMDV antiviral | HCMV antiviral
O=C1CN(S(=O)(=O)c2ccccc2)C[C@H]2[C@H](c3ccc(Br)cc3)[C@H](CO)N12 | . | . | . | -24
Clc1ccc2[nH]cc(-c3nnnn3-c3ccc4ccccc4c3)c2c1 | -18% | ? | -1% | -62*
O=C(Cc1ccc(Cl)cc1Cl)Nc1cccc(S(=O)(=O)Nc2ccccc2F)c1 | 7.3µM* | ? | -8% | 9
CN1CCN(c2ccc(C(CC(N)=O)NC(=O)c3ccccc3)cc2[N+](=O)[O-])CC1 (stereo not given) | . | . | -16% | -62*
O=C(CC1CCCCC1)N1CCCC(c2nc(-c3ccc(S(=O)(=O)N4CCCC4)cc3)no2)C1 (stereo not given) | -24% | -26% | . | -71*
Clc1ccc2c(NCc3ccccn3)ccnc2c1 | . | . | ? | -72*
O=C(CCn1c(=O)oc2cc(Cl)ccc21)Nc1ccc(O)cc1 | . | 23%[46.1 µM] | 10% | -14
C=C1C/C(C)=C/CCc2cc(OS(=O)(=O)C(F)(F)F)ccc2-c2ccc(OC)c(OC)c21 | . | . | . | -1
C=CCSc1nc2ccccc2n1C(=O)/C=C/c1cc(OC)c(OC)c(OC)c1 | 9.2µM* | 13µM* | 8.9µM* | -111*
CN1[C@@H]2CC[C@H]1CC(OC(=O)C(O)c1ccccc1)C2 (stereo not given in full) | . | . | -23% | -12
Cc1ccc(CN2C[C@H](Sc3ccccn3)C[C@H]2C(=O)Nc2ccc3sc(C)nc3c2)cc1 | . | . | 4% | .
COc1ccc(-c2nc3c(c4c2C[C@H](c2ccccc2)OC4)CN(C(=O)c2cc(I)ccc2F)CC3)c(C)c1 | . | 0%[14.2 µM] | . | .
COc1ccc(CCNC(=O)c2ccc(N3CCCC3=O)cc2)cc1OC | -1% | 8% | -9% | 22
Cc1sc2ncnc(N3CCC(C(=O)NNC(=O)c4ccc(Cl)cc4)CC3)c2c1C | 13% | -27% | 25µM* | ?
COc1ccc(OC)c(Nc2c3ccccc3nc3ccccc23)c1 | ? | 6.3µM* | ? | -71*
COc1ccc(OCc2cc(C(=O)N3CCCC(CO)C3)no2)c2ccccc12 (stereo not given) | -12% | -13% | 18% | 206
O=C(NC(Cc1c[nH]c2ccccc12)C(=O)O)c1cccs1 (stereo not given) | -6% | -2%[14.2 µM] | 6% | -10
CCOc1ccc(Nc2nc(-c3cccc(Cl)c3)c3c(n2)-c2ccccc2OC3)cc1 | 14%[46.1 µM] | -1%[46.1 µM] | -18% | -75*
COc1ccc(-c2nnc(-c3ccc(Br)o3)o2)cc1OC | 3% | 21% | 33% | -107*
O=C(Nc1sc2c(c1C(=O)O)CCC2)c1ccccc1 | ? | 7.3µM* | 22% | 84
Cc1c(C#N)c(N)nc2c3c(sc12)NC(=O)CC3c1ccc(Cl)cc1 (stereo not given) | ? | ? | 22µM* | -81*
COC(=O)C1=C(C)N(Cc2ccccc2)C(=NCC(C)C)NC1c1ccc(Br)cc1 (stereo not given) | . | 5%[14.2 µM] | . | .
CCc1ccc(NC(=O)CSC2=C(C#N)C(c3ccc4c(c3)OCO4)CC(=O)N2)cc1 (stereo not given) | 0% | -2% | . | -77*
O=C(Nc1ccccc1)c1cc(C2CCCCN2C(=O)c2ccccc2)on1 (stereo not given) | . | . | -19% | 3
COc1cc(CN2CCc3nc(N4CCN(c5ccccn5)CC4)ncc3C2)cc(OC)c1OC | ? | . | ? | -63*
SMILES | LASV entry inh | MARV entry inh | FMDV antiviral | HCMV antiviral
Cc1ccc2nc(-c3ccc(N)cc3)sc2c1 | ? | 3.5µM* | 8.9µM* | -33
COc1cc(NC(=O)Cc2nn(C)c(=O)c3ccccc23)cc(OC)c1 | -19% | ? | ? | -88*
COc1ccc(/C(C)=N/NC(=O)c2cc(-c3cccnc3)nc3ccccc23)cc1 | 0% | -26% | 32% | -3
COc1ccc(-c2cc(=O)oc3cc(O)ccc23)cc1 | ? | -30%[46.1 µM] | -15% | -96*
Cc1cc(C)c(S(=O)(=O)NCCc2csc3nc(-c4ccc(Cl)cc4)nn23)c(C)c1 | -1%[46.1 µM] | . | 4% | -66*
Cn1c(CNc2nc3ccccc3n2CCN2CCCCC2)nc2ccccc21 | -6% | 2.8µM* | -11% | 51
COC(=O)c1ccc(NC(=O)CSc2nc3ccc(OC)cc3[nH]2)cc1 | -4%[46.1 µM] | -1%[46.1 µM] | 7% | 5
CCOC(=O)c1nnn2c1nc(SCC(C)=O)c1ccccc12 | 0% | 7% | -13% | 5
O=C(CN(c1cccc([N+](=O)[O-])c1)S(=O)(=O)c1ccccc1)NCc1ccccc1 | -2% | -7% | 15% | -32
CC(=O)c1ccc(NS(=O)(=O)c2cccc(S(=O)(=O)c3ccc(Cl)cc3)c2)cc1 | 2%[46.1 µM] | . | 18% | 57
CCN(CC)c1ccc(C2C(C(N)=O)=C(C)Nc3nc(SCc4ccccc4Cl)nn32)cc1 (stereo not given) | ? | ? | -20% | ?
Cc1ccc(C(=O)c2cn(Cc3ccccc3)c3nc(C)ccc3c2=O)cc1 | 23%[46.1 µM] | ? | -15% | -73*
CCOc1ccc(-c2cc(C)n3nc(C(=O)Nc4cc(Cl)ccc4O)cc3n2)cc1 | 0%[46.1 µM] | ? | -17% | 3
Fc1ccc(CN2CCc3nc(N4CCN(c5ccccc5F)CC4)ncc3C2)c(F)c1 | 6%[46.1 µM] | . | ? | -23
Cc1ccc(C)c(NC(=O)Cc2nc(CNCC(C)C)cs2)c1 | 0% | 7.9µM* | 0% | -13
CCCCNC(=O)C1CCC(CNc2nc(=S)[nH]c3ccccc23)CC1 (stereo not given) | -19% | -23% | -9% | 30
CC(=O)O[C@]1(C(C)=O)CC[C@H]2[C@@H]3C=C(Cl)C4=CC(=O)CC[C@]4(C)[C@H]3CC[C@@]21C | -1% | -31% | ? | ?
COc1cc(/C=C2/C(=O)c3cccc([N+](=O)[O-])c3C2=O)c(Br)cc1O | -9% | ? | 3.5µM* | 16
CCOC(=O)c1cccc(-n2nnc3c(sc4nc(C)c(Br)c(C)c43)c2=O)c1 | -15%[46.1 µM] | 3%[46.1 µM] | -4% | ?
Cc1cccc(NC(=O)CSc2cc(C)c3ccccc3n2)c1 | ? | 2.2µM* | -26% | -74*
COc1ccc(CNC(=O)CSCc2cnn(-c3ccccc3)c2-n2cccc2)cc1OC | ? | ? | 16µM* | -80*
CCn1c(N)nc2c1c(=O)n(C)c(=O)n2C | . | -3% | -21% | 7
CC(=O)c1ccc(NC(=O)CSc2nc(=O)n(Cc3ccccn3)c3c2CCC3)cc1 | 14%[46.1 µM] | . | -18% | -5
Nc1c(-c2cccc(Cl)c2)cnn1-c1cccc(C(F)(F)F)c1 | 7% | 19% | -25% | -18
Cc1cc(C)nc(SCC(=O)Nc2ccnc3ccccc23)n1 | ? | ? | ? | -89*
SMILES | LASV entry inh | MARV entry inh | FMDV antiviral | HCMV antiviral
CC1=NC2=CC=CC3=NC(C(Cl)(Cl)Cl)=NC(=N1)N23 | . | . | . | -21
Cc1ccc(C(=O)NC2CCCCC2)cc1 | 4% | 0% | . | 111
COc1ccc(-c2cnnc(N/N=C/c3ccc(O)c(O)c3)n2)cc1 | 4.6µM* | ? | -11% | 31
Cc1cc(N2CCN(C(=O)Nc3ccc(F)cc3F)CC2)c2ccccc2n1 | ? | -17% | -23% | .
O=C(O)CCCCCN1C(=O)CSC1=S | ? | ? | 0% | -81*
COc1cccc(/C=N/n2c(N)c(S(=O)(=O)c3cccs3)c3nc4ccccc4nc32)c1 | 1% | -1% | 19% | -62*
COc1ccc(S(=O)(=O)N2CCCCC2)cc1NC(=O)Cc1sc(C)nc1-c1ccc(F)cc1 | ? | ? | -16% | -65*
